In PubChem BioAssay (EPA / NIEHS):
Records with an inconclusive call do not appear. The source made the active and inactive calls. The calls were made as follows, unless noted: active = hit-call score of the fitted dose curve at least 0.9, where 1 is the maximum; inconclusive = response in the unintended direction; inactive = score below 0.9.

How the values were obtained:
[1] = ATG_TAL_CIS: Attagene CIS-FACTORIAL HepG2 Assay for human TAL Basal Promoter (AID 2282966; active = hit-call score of the fitted dose curve at least 0.9, where 1 is the maximum; inactive = score below 0.9;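 also: background control endpoint measuring basal TAL promoter reporter mRNA not a specific factor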); details: HepG2 Attagene cis-factorial TAL promoter reporter; actives raise or lower the signal
In short: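 Basal-promoter background-control endpoint from a multiplexed HepG2 reporter panel. Cells were exposed 24 h, then reporter mRNA was read by RT-PCR/CE fluorescence and fitted in both directions relative to DMSO.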

[2] = ATG_VDRE_CIS: Attagene CIS-FACTORIAL HepG2 Assay for human Vitamin D Receptor Element (VDRE) (AID 2282968; active = hit-call score of the fitted dose curve at least 0.9, where 1 is the maximum; inactive = score below 0.9); details: HepG2 VDRE cis-reporter transcription, actives raise or lower the signal
In short: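 Steps: transfect HepG2 with multiple reporter transcription units; dose chemicals 24 h; isolate RNA; RT-PCR; label with 6-FAM primer extension; HpaI digest; capillary electrophoresis. Curves fitted both directions against DMSO.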

[3] = target: X-box-binding protein 1 (Homo sapiens) (UniProt P17861); experiment: ATG_Xbp1_CIS: Attagene CIS-FACTORIAL HepG2 Assay for human X-box Binding Protein 1 (XBP1) (AID 2282972; active = hit-call score of the fitted dose curve at least 0.9, where 1 is the maximum; inactive = score below 0.9); details: HepG2 XBP1 cis-element reporter, Attagene multiplex; actives raise or lower the signal
X-box-binding protein 1 (Homo sapiens), sequence (P17861 whole entry, looked up): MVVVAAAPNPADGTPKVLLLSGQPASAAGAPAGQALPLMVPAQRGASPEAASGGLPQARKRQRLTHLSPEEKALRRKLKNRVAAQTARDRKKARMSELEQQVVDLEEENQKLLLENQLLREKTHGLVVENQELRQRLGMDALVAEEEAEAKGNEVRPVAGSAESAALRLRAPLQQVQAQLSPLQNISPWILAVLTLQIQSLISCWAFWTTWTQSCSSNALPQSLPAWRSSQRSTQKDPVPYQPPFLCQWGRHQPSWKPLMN
In short: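 Human hepatoma HepG2, cis-element reporter system, 24 h treatment; mRNA quantified by RT-PCR/CE fluorescence; fit relative to DMSO.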

[4] = ATG_M_19_TRANS: Attagene TRANS-FACTORIAL HepG2 Assay for M19 Transcription Factor (Internal Marker) (AID 2282974); details: HepG2 Attagene TRANS-FACTORIAL M19 internal marker reporter
In short: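 Gain-of-signal in reporter mRNA, relative to DMSO, was scored from capillary electrophoresis fluorescence. HepG2 cells carried transiently transfected multiple reporter transcription units and were incubated with test chemicals for 24 h.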

[5] = target: Glucocorticoid receptor (Homo sapiens) (UniProt P04150); experiment: ATG_GR_TRANS: Attagene TRANS-FACTORIAL HepG2 Assay for human Glucocorticoid Receptor (GR) (AID 2282978); details: HepG2 Attagene TRANS GR reporter, mRNA transcription;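 also: activators score as hits since higher reporter transcript over DMSO is fitted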
Glucocorticoid receptor (Homo sapiens), sequence (P04150 whole entry, looked up, the tested form may be a part): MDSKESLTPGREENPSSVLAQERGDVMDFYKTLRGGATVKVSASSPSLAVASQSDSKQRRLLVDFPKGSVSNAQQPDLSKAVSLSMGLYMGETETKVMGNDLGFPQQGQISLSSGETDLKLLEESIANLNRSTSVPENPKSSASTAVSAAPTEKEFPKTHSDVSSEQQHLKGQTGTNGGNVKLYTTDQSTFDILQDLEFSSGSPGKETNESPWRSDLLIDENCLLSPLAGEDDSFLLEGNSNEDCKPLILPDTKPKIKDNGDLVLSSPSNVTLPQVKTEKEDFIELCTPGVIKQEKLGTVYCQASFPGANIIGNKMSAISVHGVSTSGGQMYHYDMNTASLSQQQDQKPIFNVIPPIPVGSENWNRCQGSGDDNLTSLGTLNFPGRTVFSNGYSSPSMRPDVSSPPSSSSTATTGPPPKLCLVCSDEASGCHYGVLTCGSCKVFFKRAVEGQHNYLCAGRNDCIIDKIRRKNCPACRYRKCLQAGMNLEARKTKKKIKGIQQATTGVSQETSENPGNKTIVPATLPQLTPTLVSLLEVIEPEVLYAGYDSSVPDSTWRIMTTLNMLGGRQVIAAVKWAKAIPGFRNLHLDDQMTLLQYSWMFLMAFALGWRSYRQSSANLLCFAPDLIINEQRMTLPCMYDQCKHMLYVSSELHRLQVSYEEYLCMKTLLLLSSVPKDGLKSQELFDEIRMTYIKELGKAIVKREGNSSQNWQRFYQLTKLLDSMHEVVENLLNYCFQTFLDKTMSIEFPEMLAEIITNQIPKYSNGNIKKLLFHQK
In short: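 HepG2 transient transfection, multiple reporter units, GAL4-UAS under NR-GAL4 chimera control. 24 h treatment. Reporter mRNA by RT-PCR/CE fluorescence, DMSO as negative control.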

[6] = target: Oxysterols receptor LXR-alpha (Homo sapiens) (UniProt Q13133); experiment: ATG_LXRa_TRANS: Attagene TRANS-FACTORIAL HepG2 Assay for human Liver X Receptor alpha (LXRa) (AID 2282980); details: HepG2 Attagene TRANS reporter, LXRa transactivation
Oxysterols receptor LXR-alpha (Homo sapiens), sequence (Q13133 whole entry, looked up, the tested form may be a part): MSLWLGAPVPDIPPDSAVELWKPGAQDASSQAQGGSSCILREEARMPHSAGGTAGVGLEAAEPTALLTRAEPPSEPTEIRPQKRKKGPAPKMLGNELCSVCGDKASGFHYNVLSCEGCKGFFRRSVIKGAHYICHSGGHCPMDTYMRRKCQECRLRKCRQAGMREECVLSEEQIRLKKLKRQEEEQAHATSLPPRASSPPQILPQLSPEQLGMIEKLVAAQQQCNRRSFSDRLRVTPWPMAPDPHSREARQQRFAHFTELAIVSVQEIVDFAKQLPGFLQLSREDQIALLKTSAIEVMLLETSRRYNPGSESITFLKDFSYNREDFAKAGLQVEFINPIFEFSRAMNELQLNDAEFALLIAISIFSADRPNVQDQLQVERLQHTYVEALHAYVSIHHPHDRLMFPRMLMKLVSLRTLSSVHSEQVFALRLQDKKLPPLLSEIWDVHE
In short: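 HepG2 cells transiently transfected with GAL4-UAS reporter units for chimeric NR-Gal4 proteins, exposed to chemicals for 24 h. Reporter mRNA quantified by RT-PCR and capillary electrophoresis; gain of signal fitted relative to DMSO.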

[7] = target: Oxysterols receptor LXR-beta (Homo sapiens) (UniProt P55055); experiment: ATG_LXRb_TRANS: Attagene TRANS-FACTORIAL HepG2 Assay for human Liver X Receptor beta (LXRb) (AID 2282981); details: HepG2 Attagene TRANS GAL4-LXRb reporter, mRNA
Oxysterols receptor LXR-beta (Homo sapiens), sequence (P55055 whole entry, looked up, the tested form may be a part): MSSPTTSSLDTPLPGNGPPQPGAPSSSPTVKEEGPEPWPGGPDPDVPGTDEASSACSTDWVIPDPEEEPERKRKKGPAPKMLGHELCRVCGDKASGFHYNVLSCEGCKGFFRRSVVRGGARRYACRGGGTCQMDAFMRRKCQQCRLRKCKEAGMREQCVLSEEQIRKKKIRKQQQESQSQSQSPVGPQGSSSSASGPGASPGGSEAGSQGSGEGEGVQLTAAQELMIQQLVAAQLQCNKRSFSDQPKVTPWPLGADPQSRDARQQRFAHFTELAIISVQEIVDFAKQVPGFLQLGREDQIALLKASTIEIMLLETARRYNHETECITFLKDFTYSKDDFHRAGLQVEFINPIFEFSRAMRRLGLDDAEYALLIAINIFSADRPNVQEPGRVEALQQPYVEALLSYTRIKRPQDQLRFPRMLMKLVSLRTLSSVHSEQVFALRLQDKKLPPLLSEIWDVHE
In short: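 Measures induction of a Gal4-driven reporter transcript in HepG2 cells expressing an exogenous LXRb-Gal4 fusion. Cells are exposed to compound for 24 h before RNA isolation and RT-PCR with capillary electrophoresis detection.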

[8] = ATG_M_06_TRANS: Attagene TRANS-FACTORIAL HepG2 Assay for M06 Transcription Factor (Internal Marker) (AID 2282983); details: HepG2 Attagene TRANS M06 internal marker reporter
In short: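 mRNA levels of a reporter transcript, quantified as FAM fluorescence on capillary electrophoresis, served as readout. HepG2 cells expressing exogenous GAL4-chimera reporter constructs were exposed for 24 h. Gain of signal over DMSO was evaluated.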

[9] = target: Nuclear receptor subfamily 4 group A member 2 (Homo sapiens) (UniProt P43354); experiment: ATG_NURR1_TRANS: Attagene TRANS-FACTORIAL HepG2 Assay for human Nuclear Receptor Related Protein 1 (NURR1) (AID 2282985); details: HepG2 Attagene TRANS reporter, mRNA readout
Nuclear receptor subfamily 4 group A member 2 (Homo sapiens), sequence (P43354 whole entry, looked up, the tested form may be a part): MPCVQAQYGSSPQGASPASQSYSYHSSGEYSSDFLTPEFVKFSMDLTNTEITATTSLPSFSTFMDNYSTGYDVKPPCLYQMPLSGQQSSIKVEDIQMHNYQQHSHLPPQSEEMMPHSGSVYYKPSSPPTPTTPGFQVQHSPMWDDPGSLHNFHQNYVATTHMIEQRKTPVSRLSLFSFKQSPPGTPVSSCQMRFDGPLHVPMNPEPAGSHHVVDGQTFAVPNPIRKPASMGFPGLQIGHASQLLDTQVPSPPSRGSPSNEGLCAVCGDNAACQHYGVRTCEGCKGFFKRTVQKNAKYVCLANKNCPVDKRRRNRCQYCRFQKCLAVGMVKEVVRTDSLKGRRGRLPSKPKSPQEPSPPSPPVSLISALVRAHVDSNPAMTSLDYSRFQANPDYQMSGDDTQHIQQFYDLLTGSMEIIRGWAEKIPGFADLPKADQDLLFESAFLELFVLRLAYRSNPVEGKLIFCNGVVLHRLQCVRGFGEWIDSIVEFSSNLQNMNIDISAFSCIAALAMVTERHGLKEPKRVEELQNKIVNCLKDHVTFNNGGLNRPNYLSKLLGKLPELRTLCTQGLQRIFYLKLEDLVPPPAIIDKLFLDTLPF
In short: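 Chimeric NR-Gal4 fusion activity measured in HepG2 after 24 h treatment. Reporter transcripts detected by RT-PCR and capillary electrophoresis fluorescence; positive-direction curve fitting against DMSO.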

[10] = target: Transcriptional activator Myb (Homo sapiens) (UniProt P10242); experiment: ATG_Myb_CIS: Attagene CIS-FACTORIAL HepG2 Assay for human Myeloblastosis (Myb) Proto-Oncogene Transcription Factor (AID 2282986; active = hit-call score of the fitted dose curve at least 0.9, where 1 is the maximum; inactive = score below 0.9); details: HepG2 Attagene CIS-FACTORIAL Myb reporter transcription; actives raise or lower the signal
Transcriptional activator Myb (Homo sapiens), sequence (P10242 whole entry, looked up): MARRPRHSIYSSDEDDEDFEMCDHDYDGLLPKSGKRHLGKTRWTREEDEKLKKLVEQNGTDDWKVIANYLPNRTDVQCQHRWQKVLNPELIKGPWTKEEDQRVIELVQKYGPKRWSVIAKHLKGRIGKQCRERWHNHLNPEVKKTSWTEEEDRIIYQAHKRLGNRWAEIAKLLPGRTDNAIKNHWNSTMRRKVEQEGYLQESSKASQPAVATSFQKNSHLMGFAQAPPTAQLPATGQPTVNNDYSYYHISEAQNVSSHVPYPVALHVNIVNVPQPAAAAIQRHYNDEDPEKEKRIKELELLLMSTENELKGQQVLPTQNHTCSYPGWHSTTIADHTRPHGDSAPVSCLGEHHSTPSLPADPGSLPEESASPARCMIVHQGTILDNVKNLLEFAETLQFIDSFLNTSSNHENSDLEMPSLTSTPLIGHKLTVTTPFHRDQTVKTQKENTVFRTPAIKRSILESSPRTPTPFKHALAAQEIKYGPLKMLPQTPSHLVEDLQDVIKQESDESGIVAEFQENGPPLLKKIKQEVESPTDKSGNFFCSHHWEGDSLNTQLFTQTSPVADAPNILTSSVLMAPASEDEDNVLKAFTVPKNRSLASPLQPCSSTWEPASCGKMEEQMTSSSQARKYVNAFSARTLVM
In short: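 Multiplexed cis-reporter system in HepG2: transient transfection, 24 h treatment, mRNA readout by RT-PCR and capillary electrophoresis. Both increases and decreases are scored versus DMSO negative control.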

[11] = target: Nuclear respiratory factor 1 (Homo sapiens) (UniProt Q16656); experiment: ATG_NRF1_CIS: Attagene CIS-FACTORIAL HepG2 Assay for human Nuclear Respiratory Factor 1 (NRF1) Orphan Gene (AID 2282987; active = hit-call score of the fitted dose curve at least 0.9, where 1 is the maximum; inactive = score below 0.9); details: HepG2 NRF1 cis-element reporter, Attagene multiplex; actives raise or lower the signal
Nuclear respiratory factor 1 (Homo sapiens), sequence (Q16656 whole entry, looked up): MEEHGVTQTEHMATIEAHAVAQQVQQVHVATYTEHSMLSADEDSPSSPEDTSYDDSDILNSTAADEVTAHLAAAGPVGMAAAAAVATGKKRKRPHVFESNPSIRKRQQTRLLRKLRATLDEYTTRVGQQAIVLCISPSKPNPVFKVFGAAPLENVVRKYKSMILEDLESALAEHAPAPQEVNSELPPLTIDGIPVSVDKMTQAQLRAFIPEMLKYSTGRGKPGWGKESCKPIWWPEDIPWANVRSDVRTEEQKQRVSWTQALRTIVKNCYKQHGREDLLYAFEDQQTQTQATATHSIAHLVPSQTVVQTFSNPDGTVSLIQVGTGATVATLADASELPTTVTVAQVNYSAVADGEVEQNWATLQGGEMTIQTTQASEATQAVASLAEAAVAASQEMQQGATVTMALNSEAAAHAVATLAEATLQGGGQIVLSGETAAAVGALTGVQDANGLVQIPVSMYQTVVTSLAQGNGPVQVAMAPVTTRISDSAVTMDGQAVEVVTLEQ
In short: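 Endogenous factor activity was captured via cis-element-driven reporter transcripts in HepG2 cells. Following 24 h chemical treatment, transcripts were quantified by RT-PCR and capillary electrophoresis.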

[12] = target: Steroid hormone receptor ERR1 (Homo sapiens) (UniProt P11474); experiment: ATG_ERRa_TRANS: Attagene TRANS-FACTORIAL HepG2 Assay for human Estrogen-Related Receptor alpha (ERRa) (AID 2282971); details: HepG2 Attagene TRANS reporter, ERRa transactivation
In short: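 HepG2 cells transiently transfected with GAL4-UAS reporter units and chimeric NR-Gal4 constructs; after 24 hour compound incubation, reporter mRNA quantified by RT-PCR, fluorescent labelling and capillary electrophoresis, gain of signal versus DMSO.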

[13] = ATG_GAL4_TRANS: Attagene TRANS-FACTORIAL HepG2 Assay for GAL4 (Internal Marker) (AID 2282976); details: HepG2 Attagene TRANS GAL4 internal marker reporter
In short: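 Background-control readout: GAL4-UAS reporter transcript in transiently transfected HepG2 cells after 24 h compound exposure. Measured by RT-PCR, 6-FAM primer extension, HpaI digest and capillary electrophoresis; gain-of-signal fit versus DMSO.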

[14] = target: Estrogen-related receptor gamma (Homo sapiens) (UniProt P62508); experiment: ATG_ERRg_TRANS: Attagene TRANS-FACTORIAL HepG2 Assay for human Estrogen-Related Receptor gamma (ERRg) (AID 2282977); details: HepG2 Attagene TRANS reporter, ERRg transactivation;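 also: hits increase reporter signal over DMSO so potencies reflect activators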
Estrogen-related receptor gamma (Homo sapiens), sequence (P62508 whole entry, looked up, the tested form may be a part): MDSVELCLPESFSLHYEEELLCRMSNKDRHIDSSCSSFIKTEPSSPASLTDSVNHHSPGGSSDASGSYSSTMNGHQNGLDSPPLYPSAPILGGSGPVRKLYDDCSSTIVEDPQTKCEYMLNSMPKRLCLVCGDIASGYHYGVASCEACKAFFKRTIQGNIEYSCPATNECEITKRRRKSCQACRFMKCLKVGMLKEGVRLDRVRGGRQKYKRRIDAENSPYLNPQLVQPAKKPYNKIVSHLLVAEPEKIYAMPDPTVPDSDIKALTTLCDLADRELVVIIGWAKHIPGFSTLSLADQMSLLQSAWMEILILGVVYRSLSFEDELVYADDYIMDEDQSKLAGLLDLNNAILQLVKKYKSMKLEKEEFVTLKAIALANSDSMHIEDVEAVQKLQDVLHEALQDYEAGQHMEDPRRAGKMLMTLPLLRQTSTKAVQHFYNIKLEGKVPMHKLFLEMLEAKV
In short: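 Exogenous NR-Gal4 chimera activity measured as reporter transcript induction after 24 h in transiently transfected HepG2 cells. RNA reverse-transcribed, PCR-amplified, 6-FAM-labelled and resolved by capillary electrophoresis; increase over DMSO baseline.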

[15] = target: Hepatocyte nuclear factor 4-alpha (Homo sapiens) (UniProt P41235); experiment: ATG_HNF4a_TRANS: Attagene TRANS-FACTORIAL HepG2 Assay for human Hepatocyte Nuclear Factor 4 alpha (HNF4a) (AID 2282982); details: HepG2 HNF4a transactivation reporter, mRNA readout
In short: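 In this trans-factorial format, a chimeric HNF4a-GAL4 fusion drives a GAL4-UAS reporter in transfected HepG2 liver cells. After 24 h treatment, reporter mRNA induction is measured by RT-PCR with capillary electrophoresis, relative to DMSO.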

[16] = ATG_M_32_TRANS: Attagene TRANS-FACTORIAL HepG2 Assay for M32 Transcription Factor (Internal Marker) (AID 2282984); details: HepG2 Attagene TRANS M32 internal marker reporter
In short: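 After 24 h dosing of transfected HepG2 cells, total RNA was reverse-transcribed, reporter sequences PCR-amplified, 6-FAM labelled by primer extension and HpaI-digested before capillary electrophoresis. Signal increase over DMSO was fitted.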

[17] = target: Bile acid receptor (Homo sapiens) (UniProt Q96RI1); experiment: ATG_FXR_TRANS: Attagene TRANS-FACTORIAL HepG2 Assay for Farnesoid X Receptor (FXR) (AID 2282979); details: HepG2 Attagene TRANS FXR-GAL4 reporter transcription;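 also: hits raise reporter mRNA above DMSO so AC50 marks FXR activation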
Bile acid receptor (Homo sapiens), sequence (Q96RI1 whole entry, looked up, the tested form may be a part): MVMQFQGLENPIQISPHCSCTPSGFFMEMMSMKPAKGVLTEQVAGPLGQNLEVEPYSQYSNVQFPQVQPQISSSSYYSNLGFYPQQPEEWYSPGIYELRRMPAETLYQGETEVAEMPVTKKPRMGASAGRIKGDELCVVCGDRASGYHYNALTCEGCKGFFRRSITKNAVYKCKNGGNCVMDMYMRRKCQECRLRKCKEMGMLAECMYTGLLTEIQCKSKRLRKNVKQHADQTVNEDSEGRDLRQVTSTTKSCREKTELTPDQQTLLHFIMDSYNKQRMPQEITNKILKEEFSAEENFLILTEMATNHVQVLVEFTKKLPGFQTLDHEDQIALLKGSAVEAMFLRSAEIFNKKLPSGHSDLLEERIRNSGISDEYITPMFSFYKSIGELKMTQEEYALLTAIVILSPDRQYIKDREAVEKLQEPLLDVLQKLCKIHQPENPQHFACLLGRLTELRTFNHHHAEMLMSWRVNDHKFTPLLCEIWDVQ
In short: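 HepG2 cells were transiently transfected with GAL4-UAS reporters driven by chimeric NR-Gal4 proteins and dosed for 24 h. Reporter mRNA was quantified by RT-PCR, fluorescent labelling, HpaI digestion and capillary electrophoresis, with gain of signal scored versus DMSO.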

[18] = target: Estrogen receptor (Homo sapiens) (UniProt P03372); experiment: ATG_ERa_TRANS: Attagene TRANS-FACTORIAL HepG2 Assay for human Estrogen Receptor alpha (ERa) (AID 2282970); details: HepG2 Attagene TRANS ERa GAL4 reporter, mRNA
In short: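 Gal4-fusion ERa transactivation, measured as reporter transcript level in transiently transfected HepG2 cells. Exposure 24 h; RT-PCR plus capillary electrophoresis with fluorescence detection.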

Measured: outcome

CC(=O)[C@H]1[C@H](C#N)C[C@H]2[C@@H]3CC=C4C[C@@H](O)CC[C@]4(C)[C@H]3CC[C@@]21C
not listed: [12] | [13] | [14] | [15] | [16] | [17] | [18]
inactive: all other assays above

CCc1nccnc1C
not listed: [6] | [17] | [18]
inactive: all other assays above

CCC(C)C=O (configuration not stated)
inactive: [1] | [2] | [3] | [4] | [6] | [9] | [10] | [11]

COC(F)(F)C(F)(C(F)(F)F)C(F)(F)F
not listed: [4] | [6] | [9] | [12] | [14] | [15] | [18]
inactive: all other assays above

N[C@H]1C(O)O[C@H](CO)[C@H](O)[C@@H]1O (some centres not stated)
not listed: [5] | [9] | [12] | [15] | [16] | [17]
inactive: all other assays above
